Reference: the supplement of paper PMC13380429
Structures can show the parent of a compound that is named as a salt.

Legend:
[1] = test system: Vero E6 infected with SARS-CoV-2; assay: morphology score (similarity to uninfected cells); higher = more like uninfected cells; settings: 24 h
[2] = test system: Vero E6 infected with SARS-CoV-2; assay: SARS-CoV-2 infection rate relative to infected DMSO; higher = more infection, active = 60 or less; settings: 24 h

Compound	morphology score [1]	SARS-CoV-2 infection rate [2]
O=C(CCc1ccncc1)NNC(=O)N1Cc2ccccc2Oc2ccc(Cl)cc21 (10 µM)	-0.103	108% (inactive)
O=C1Nc2ccc(Cl)c3c2C1(CCCCN1CC=C(c2ccc(Cl)cc2)CC1)CCC3 (configuration not stated) (0.833333 µM)	0.0484	106% (inactive)
CC1=C(/C=C/C(C)=C/C=C/C(C)=C/C=O)C(C)(C)CCC1 [retinaldehyde] (10 µM)	-0.111	114% (inactive)
C[C@]12C=CC(=O)C=C1CC[C@@H]1[C@@H]2[C@@H](O)C[C@@]2(C)[C@H]1CC[C@]2(O)C(=O)COC(=O)CCC(=O)O [prednisolone-hemisuccinate] (10 µM)	0.166	94% (inactive)
C[C@@]1(F)[C@H](O)[C@@H](CO)O[C@H]1n1ccc(N)nc1=O (10 µM)	0.0439	104% (inactive)
CC(C)(C)/[N+]([O-])=C/c1ccc(S(=O)(=O)O)cc1S(=O)(=O)O (10 µM)	0.00191	114% (inactive)
C[C@@H]1CC[C@H]2C(C)(C)[C@H]3C[C@@]12CC[C@@]3(C)O [cedrol] (10 µM)	0.0579	95.5% (inactive)
O=C(O)c1cc2occc2[nH]1 (10 µM)	-0.103	109% (inactive)
COc1ccc(-c2coc3cc(O)cc(O)c3c2=O)cc1 [4-methylgenistein] (10 µM)	0.139	103% (inactive)
O=C(O)c1cc(C(=O)O)c(C(=O)N(Cc2cccc(Oc3ccccc3)c2)[C@H]2CCCc3ccccc32)cc1C(=O)O (10 µM)	0.189	95.5% (inactive)
CN(C)C(=O)Oc1ccc[n+](C)c1 [mestinon] (10 µM)	0.0902	121% (inactive)
CN(C)CC[C@H](CSc1ccccc1)Nc1ccc(S(=O)(=O)NC(=O)c2ccc(N3CCN(Cc4ccccc4-c4ccc(Cl)cc4)CC3)cc2)cc1[N+](=O)[O-] (10 µM)	0.105	108% (inactive)
Cc1ccc(NC(=O)CCCCCC(=O)Nc2ccccc2N)cc1 (0.833333 µM)	-0.0538	103% (inactive)
Cn1cc(-c2ccncc2)c(-c2ccc(OCc3ccc4ccccc4n3)cc2)n1 (10 µM)	0.927	8% (active)
COC(=O)C1=C(C)N(C)C(C)=C(C(=O)OC)C1c1ccc(C(F)(F)F)cc1 (10 µM)	-0.13	114% (inactive)
C=C1C(=O)O[C@@H]2[C@H]3C(C)=CC[C@@]34O[C@@]4(C)CC[C@@H]12 [arglabin] (10 µM)	0.144	68% (inactive)
CN(C)CC/C=C1/c2ccccc2COc2ccc(CC(=O)O)cc21 [Olopatadine hydrochloride (Opatanol)] (10 µM)	0.105	111% (inactive)
Nc1c2c(nc3c1CCC3)CCCC2 [ipidacrine] (10 µM)	0.22	83.5% (inactive)
Cn1cnc2c(F)c(Nc3ccc(Br)cc3F)c(C(=O)NOCCO)cc21 [binimetinib] (0.833333 µM)	-0.00339	110% (inactive)
CC(C)=CCC[C@](C)(O)[C@@H]1CC=C(C)CC1 [levomenol] (10 µM)	-0.0548	104% (inactive)
CCCn1cnc2c1c(=O)n(CCCCC(C)=O)c(=O)n2C [propentofylline] (10 µM)	0.065	102% (inactive)
O=C(/C=C/c1ccc(CN(CCO)CCc2c[nH]c3ccccc23)cc1)NO [dacinostat] (0.833333 µM)	0.00104	104% (inactive)
CC(C)(N)c1cc(C(=O)N[C@@H]2CCc3ccc(Oc4ccnc5c4CCC(=O)N5)cc3C2)cc(C(F)(F)F)c1 (0.833333 µM)	0.227	99% (inactive)
CCC[C@@H]1C[C@@H](C(=O)N[C@@H]([C@H]2O[C@H](SC)[C@H](O)[C@@H](O)[C@H]2O)[C@H](C)Cl)N(C)C1 (10 µM)	-0.131	102% (inactive)
Cc1cc(CCCOc2c(C)cc(-c3noc(C(F)(F)F)n3)cc2C)on1 [pleconaril] (10 µM)	-0.0431	108% (inactive)
CCc1ccc2c(-c3cccc(Cl)c3)nc(=O)n(CC)c2n1 (10 µM)	0.375	100% (inactive)
